# Bioassay records as filed in PubChem.
# GLP1R ag: activates the human GLP-1 receptor. P43220. HEK293 GLP-1R CRE-luciferase, luminescence, 4-6 h; cells express a hypersensitive GLP-1R form. Potency, µM (titrated, usually from 45.6 µM), for the others: at the top dose activation, hits mostly activators. 380,000 tested, 0.007% active; also: potency is read from the fitted curve at half-maximal effect; % of control where 0% means no effect
# Target sequence (P43220 whole entry, looked up): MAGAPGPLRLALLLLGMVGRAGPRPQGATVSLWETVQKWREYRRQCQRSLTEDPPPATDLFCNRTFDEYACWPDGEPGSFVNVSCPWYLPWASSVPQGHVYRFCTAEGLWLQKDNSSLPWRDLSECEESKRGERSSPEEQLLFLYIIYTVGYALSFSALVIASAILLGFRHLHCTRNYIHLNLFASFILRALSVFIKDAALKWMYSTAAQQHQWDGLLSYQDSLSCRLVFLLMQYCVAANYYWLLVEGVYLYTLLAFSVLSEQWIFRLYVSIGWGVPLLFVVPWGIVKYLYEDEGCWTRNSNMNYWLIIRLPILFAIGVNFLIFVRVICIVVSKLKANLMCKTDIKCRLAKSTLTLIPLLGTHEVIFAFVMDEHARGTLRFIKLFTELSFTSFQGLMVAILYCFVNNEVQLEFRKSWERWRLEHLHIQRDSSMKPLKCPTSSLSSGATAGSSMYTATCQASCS
# uPA generation: inhibitors of cell surface uPA generation | cell surface uPA generation assay, qHTS | Potency, µM (highest dose often 38.3 µM), without a hit: at the top dose activity change, negative = inhibition, most hits filed as inhibitors | 330,000 tested, 0.31% active | AID 540303; active = well fitted inhibition curve with a large enough effect; inconclusive = small, poorly fitted or top-dose-only effect; inactive = no such curve, though single readings can be large or run the other way; tested in mouse RAW 264.7 cells; also: potency is read from the fitted curve at half-maximal effect; % is scaled to controls: 0 for no effect and ±100 for the full control effect; nearly all actives have a fitted effect of over 55% in size
# Mm-Cpn inhibitor: inhibitors of Methanococcus maripaludis chaperonin TRiC (MmCpn). purified Mm-Cpn ATPase, ADP Transcreener TR-FRET. Potency, µM (highest dose often 76.9 µM), for inactives: at the highest dose activity, negative = inhibition, hits mostly inhibitors. 330,000 tested, 0.031% active. AID 504842; also: potency is read from the fitted curve at half-maximal effect; % is scaled to controls: 0 for no effect and ±100 for the full control effect; nearly all actives have a fitted effect of over 80% in size
#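 Purified archaeal chaperonin (25 nM final) was preincubated with compound for 10 min at 37°C, then ATP (10 uM final) was added for 30 min at 37°C in Tris pH 7.4/KCl/MgCl2/DTT buffer. ADP was quantified by HTRF Transcreener TR-FRET.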
# CCT chaperon mod: cytosolic chaperonin activity modulation | purified chaperonin ATPase assay, HTRF ADP detection, 30 min | 360,000 tested, 0.3% active | activity change, % (concentration not given with the values), hits read low; in the data active = activity change below about -30%; also: % is scaled to controls: 0 for no effect and ±100 for the full control effect
#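 Nucleotide hydrolysis assay: TRiC at 20–40 nM final (set by batch activity) with 10 uM ATP, 30 min at 37 °C, in presence of 76 uM compound. Detection by competitive ADP HTRF, 30 min ambient.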
# GLP-1R inv ag: inverse agonists of human GLP-1 receptor; P43220; HEK293 GLP-1R CRE-luciferase, luminescence, 24 h; GLP-1R form is constitutively active; Potency, µM (highest dose often 38.3 µM), for the others: at the top dose activity change, negative = inhibition, actives largely listed as inhibitors; 410,000 tested, 1.6% active; also: potency is read from the fitted curve at half-maximal effect; % is scaled to controls: 0 for no effect and ±100 for the full control effect; nearly all actives have a fitted effect of over 55% in size
#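 Inverse agonism was detected as reduced cAMP-driven luciferase luminescence after 24 h compound treatment. The cells were HEK293 clones expressing constitutively active human GLP-1R with the reporter. Reporter-only and GPR119 cell lines served as counterscreen controls.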
# HEK293 tox: cytotoxic in the GLP-1 receptor inverse agonist counter-screen; HEK293 cAMP-luciferase reporter cells, luminescence, 24 h; Potency, µM (titrated, usually from 38.3 µM), for inactives: at the top dose activity change, negative = inhibition, actives largely listed as inhibitors; 410,000 tested, 0.13% active; AID 624418;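 also: loss of luciferase light is scored as toxicity; potency is read from the fitted curve at half-maximal effect; % is scaled to controls: 0 for no effect and ±100 for the full control effect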
#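 Compound-treated cells are incubated 24 hr at 37 deg C under 5% CO2 after a 12 hour attachment period, then luciferase detection reagent is added and luminescence is measured following 12 min at room temperature; lowered signal indicates toxicity.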
# Active calls of the source: *; ? = inconclusive; / = no result shown; [ ] = another dose, or the depositor's remark. Sampled rows, rich in hits. Any-hit rate of the full collection: about 2.2%. Unless noted, calls follow the shape of the dose curve; as a rule, active = well fitted curve in the direction sought with a large enough effect; inconclusive = small, poorly fitted or top-dose-only effect, or another doubt; inactive = no such curve, though single readings can be large; an effect the other way counts as inactive or inconclusive.
SMILES,GLP1R ag,uPA generation,Mm-Cpn inhibitor,CCT chaperon mod,GLP-1R inv ag,HEK293 tox
Cc1cc(N=Nc2ccccc2C)ccc1N,17%,3%,/,1,10µM*,-21%
C=C[C@@H]1CN2CC[C@H]1C[C@H]2[C@H](O)c1ccnc2ccccc12,1%,/,/,/,/,/
O=C(NN=Cc1ccc(N(CCCl)CCCl)cc1)C(=O)c1c[nH]c2ccccc12,6%,-7%,/,-1,5.6µM*,-3%
C/C=C(\C)C(=O)N[C@@H](c1ccccc1)[C@@H](O)C(=O)O[C@H]1C[C@@]2(O)[C@@H](OC(=O)c3ccccc3)C3[C@](C)(C(=O)[C@H](O)C(=C1C)C2(C)C)[C@@H](O)C[C@H]1OC[C@@]31OC(C)=O (stereo partly specified),2%,0.71µM*,-1%,1,-52%,-28%
COc1cccc(C(=O)C2CCCN(Cc3ccc(F)cc3)C2)c1 (stereo unspecified),-7%,7%,-1%,0,?,-1%
CN(C)C(=O)Oc1c(Cl)cc(Cl)c2ccccc12,-2%,0%,2%,1,11µM*,7%
CSc1ccc(C(=O)C2CCCN(Cc3cnc(SC)nc3)C2)cc1 (stereo unspecified),21%,-7%,2%,1,?,-5%
OC(c1ccccc1)(c1ccccc1)C1CN2CCC1CC2 (stereo unspecified),-4%,-2%,0%,-2,0%,9%
CCOC(=O)c1ccc(NC(=O)Nc2cc3c(cc2N2CCCCC2)n(CC)c(=O)n3CC)cc1,-13%,/,/,/,10µM*,-22%
N#CC1=C(N)Oc2c(c(=O)sc3ccccc23)C1c1cccnc1 (stereo unspecified),0%,-12%,-5%,-43*,-28%[7.66 µM],7%[7.66 µM]
O=C(CNC(=O)OCc1ccccc1)NCC(=O)Nc1ccc(Br)cc1C(=O)c1ccccc1,4%,0%,0%,-1,1%,-2%
O=C(NC1(Cc2ccccc2)CCN(Cc2ccc(-c3ccccc3)cc2)C1=O)c1ccccc1 (stereo unspecified),2%,?,1%,-2,?,2%
Cc1ccccc1C1CC(=O)Nc2ccc3ccccc3c21 (stereo unspecified),-2%,/,/,/,?,-20%
C[C@@H]1CN([C@H](C)CO)C(=O)Cc2cc(NC(=O)Nc3ccccc3)ccc2O[C@@H]1CN(C)Cc1ccc2c(c1)OCO2,-10%,?,2%,0,?,?
CCC(N)CCc1c[nH]c2ccccc12 (stereo unspecified),-1%[110 µM],/,/,/,/,/
CC1(c2ccccc2)CC(C)(C)N2C(=O)C3(C(C#N)=C(N)Oc4cc(O)ccc43)c3cccc1c32 (stereo unspecified),-13%,?,1%,0,5.6µM*,?
CCOC(=O)[C@]12Cc3cc(C)ccc3[C@H]1N(Cc1ccccc1)C(=O)c1cc(F)c(F)cc12,-32%,/,/,-1,11µM*,-27%
CCOc1ccc(-c2nc(CSCC(=O)NCCc3ccc(OCC)c(OCC)c3)c(C)o2)cc1,/,/,/,/,?,-5%
O=C(Nc1cccc(C(F)(F)F)c1)C1CCCN1S(=O)(=O)c1cccc2nsnc12 (stereo unspecified),/,/,/,/,?,-5%
COC(=O)C1=C(c2cccc(OCc3ccccc3)c2)C[C@@H]2CC[C@H]1N2C(=O)NCc1cccc(OC)c1,-4%,?,-2%,2,?,11%
